In the library only some 2% were active in any assay of this set; here they are far more common.
HTT cytoprotect: qHTS Multiplex Assay to Identify Dual Action Probes in a Cell Model of Huntington: Cytoprotection (ATP); AID 1471, 2008; Potency, µM (series often up to 56.4 µM), for inactives: cytoprotection (ATP increase), usual class: activators; actives 0.14% (n = 230,000); PC12 HTT-Q103 induced, cytoprotection, ATP luminescence, 40 h; note: potency is the fitted concentration of half-maximal effect; % of control where 0% means no effect; nearly all actives have a fitted effect of over 45% in size
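Huntington model: PC12 line, ecdysone-inducible HTTQ103 exon1–GFP, tebufenozide 100 nM. Test articles in a dose series. Endpoint luminescence from cellular ATP.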
HTT aggregate: qHTS Multiplex Assay to Identify Dual Action Probes in a Cell Model of Huntington: Aggregate Formation (GFP); AID 1688, 2009; actives 1.1% (n = 220,000); PC12 HttQ103-GFP aggregates, Acumen cytometry, 40 h; Potency, µM (highest dose often 46.1 µM), inactives show at the top dose activity change, negative = inhibition, usual class: inhibitors; note: potency is the fitted concentration of half-maximal effect; % is set by controls: 0 for no effect and ±100 for the full control effect; nearly all actives have a fitted effect of over 60% in size
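Steps: seed 1500 PC12 HTTQ103-GFP cells/well; add tebufenozide, 100 nM final; add compound titration; add ATPLite reagent; quantify GFP aggregates by laser scanning cytometry.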
KDM4E inh: qHTS Assay for Inhibitors of Human Jumonji Domain Containing 2E (JMJD2E). JMJD2E catalytic domain, FDH-coupled NADH fluorescence (FDH is formaldehyde dehydrogenase). Potency, µM (doses to about 57.1 µM), inactives show at the top dose activity change, negative = inhibition, usual class: inhibitors. actives 1.6% (n = 230,000); active = well fitted inhibition curve with a large enough effect, not every such curve was filed as active; inconclusive = small, poorly fitted or top-dose-only effect, or another doubt; inactive = no such curve, though single readings can be large or run the other way;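 note: potency is the fitted concentration of half-maximal effect; 0% = wells with enzyme and -100% = buffer wells without enzyme; nearly all actives have a fitted effect of over 50% in size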
Target sequence (B2RXH2 1-337 limits assumed): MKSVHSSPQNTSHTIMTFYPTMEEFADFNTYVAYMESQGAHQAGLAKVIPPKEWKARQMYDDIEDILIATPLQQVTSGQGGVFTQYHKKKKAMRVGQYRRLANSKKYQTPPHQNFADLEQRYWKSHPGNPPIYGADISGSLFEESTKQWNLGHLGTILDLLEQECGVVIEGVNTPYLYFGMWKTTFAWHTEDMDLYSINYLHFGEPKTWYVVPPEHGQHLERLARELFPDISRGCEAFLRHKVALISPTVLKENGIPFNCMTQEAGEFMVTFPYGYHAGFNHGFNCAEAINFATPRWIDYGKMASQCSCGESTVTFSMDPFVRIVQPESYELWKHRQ
TR SRC2 fluor cs: Total Fluorescence Counterscreen for Inhibitors of the Interaction of Thyroid Hormone Receptor and Steroid Receptor Coregulator 2; Potency, µM (highest dose often 106 µM), without a hit: at the top dose fluorescence change, negative = quenching; AID 1479, 2009; actives 0.29% (n = 280,000); TRb/SRC2 Texas Red total fluorescence interference; active = well fitted curve in either direction with a large enough effect; inconclusive = small, poorly fitted or top-dose-only effect; note: potency is the fitted concentration of half-maximal effect; % is set by controls: 0 for no effect and ±100 for the full control effect
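Flags fluorescent or light-absorbing compounds by total fluorescence, S + 2P, at 555 nm excitation and 632 nm emission. Mixture: 20 nM Texas Red SRC2 peptide, 0.6 uM human TRb LBD, 1 uM T3, 5% DMSO; compound exposure 5 h at ambient temperature.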
TRb SRC2 PPI: qHTS for Inhibitors of the Interaction of Thyroid Hormone Receptor and Steroid Receptor Coregulator 2; TRbeta-SRC2 peptide binding, fluorescence polarization; receptor liganded with 1 µM T3; Potency, µM (highest dose often 106 µM), for the others: at the top dose activity change, negative = inhibition, actives largely listed as inhibitors; actives 0.065% (n = 280,000);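 note: potency is the fitted concentration of half-maximal effect; plate controls were bound peptide for no effect and peptide without receptor for full effect; nearly all actives have a fitted effect of over 50% in size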
Target sequence (P10828 whole entry, looked up): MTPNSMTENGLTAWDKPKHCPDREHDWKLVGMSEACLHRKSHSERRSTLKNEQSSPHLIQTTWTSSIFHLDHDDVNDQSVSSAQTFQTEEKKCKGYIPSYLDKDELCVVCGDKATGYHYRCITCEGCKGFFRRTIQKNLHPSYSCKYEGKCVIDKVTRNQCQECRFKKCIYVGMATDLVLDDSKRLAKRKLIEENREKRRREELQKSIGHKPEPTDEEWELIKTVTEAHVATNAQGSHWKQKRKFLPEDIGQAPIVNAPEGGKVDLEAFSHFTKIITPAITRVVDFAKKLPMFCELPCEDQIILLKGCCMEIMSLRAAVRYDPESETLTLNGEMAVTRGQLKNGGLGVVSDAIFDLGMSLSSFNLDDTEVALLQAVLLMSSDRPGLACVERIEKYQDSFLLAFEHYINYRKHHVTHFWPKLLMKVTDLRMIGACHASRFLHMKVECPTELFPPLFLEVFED
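Fluorescence polarization of 20 nM Texas Red SRC2 peptide (20-aa NR interaction domain) bound to 0.6 uM human TRb ligand-binding domain, with 1 uM T3, after 5 hr at ambient temperature; inhibition seen as decreased polarization.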
Coupling enz: qHTS Assay for Inhibitors of Fructose-1,6-bisphosphate Aldolase from Giardia Lamblia: Coupling assay counterscreen; coupling enzyme system counterscreen, AmpLite Red fluorescence; activity change, negative = inhibition, % at 58.2 µM, hits read low; actives 0.67% (n = 290,000); AID 2472, 2010; in the data active = activity change below about -30%; note: % is set by controls: 0 for no effect and ±100 for the full control effect
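Counterscreen of the coupled detection system alone, without aldolase: glyceraldehyde-3-phosphate coupling enzymes plus AmpLite Red readout. Compounds at 57.5 uM final, 10 min RT preincubation, 20 min RT reaction, fluorescence 525/598 nm.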
An asterisk follows results filed as active; ? = inconclusive; / = no result given; ! = a repeat was not active; [ ] = another dose, or the depositor's remark. Unless noted, calls come from the whole dose curve; as a rule, active = well fitted curve in the direction sought with a large enough effect; inconclusive = small, poorly fitted or top-dose-only effect, or another doubt; inactive = no such curve, though single readings can be large; an effect the other way counts as inactive or inconclusive.

SMILES	HTT cytoprotect	HTT aggregate	KDM4E inh	TR SRC2 fluor cs	TRb SRC2 PPI	Coupling enz
O=C(Nc1ccc2c(c1)CCC2)C1CCN(c2c3c(nc4ncnn24)CCC3)CC1	5.2%[10 µM]	11.2µM*	6.6%	-0.3%	-5.8%	-1.9
CCOC(=O)c1cccc(NC(=O)N2CCC(CN3CCCCCC3)CC2)c1	/	/	/	5.1%	3.9%	/
Cc1nc(N)c(C#N)c(-c2ccc3c(c2)OCO3)c1C	/	/	/	/	/	-0.9
CCCN(CCC)c1ncnc2nc[nH]c12	5.1%	7.94µM*	-1.5%	-1.3%	-17.7%	-2.4
Cc1cc(C)c(/C=C/c2onc(C)c2S(=O)(=O)N2CCC(C(=O)Nc3ccc(Cl)c(C(F)(F)F)c3)CC2)c(C)c1	/	/	/	-10.4%	-0.1%	/
NC(=O)C1CCN(C2=C(NS(=O)(=O)c3ccc(Br)cc3)C(=O)c3ccccc3C2=O)CC1	/	/	/	/	/	-32.1*
N#Cc1cc(Oc2cccc3cccnc23)c(-n2nnc3ccccc32)cc1C#N	-11.3%	-6.6%	31.6µM*	-3.3%	6.5%	-20.9
COc1ccccc1Nc1nc(C)cs1	-3.0%	30.9%	6.1%	-0.3%	7.6%	-0.4
COc1cccc(NC2C=CS(=O)(=O)C2)c1 (centres undefined)	-1.9%[10 µM]	-11.1%	-9.3%	0.9%	-7.1%	1.0
COc1ccc(-c2nc(C)c(CCNC(=O)c3cc(OC)c(OC)c(OC)c3)s2)cc1OC	/	/	/	-1.3%	-1.4%	/
Cc1[nH]c2ccccc2c1[C@H]1[C@@H](CC#N)C1(C)C	6.4%[10 µM]	-2.9%	-3.7%	-2.0%	7.4%	-46.3*
CCN(Cc1ccccc1)S(=O)(=O)c1ccc(C(=O)Nc2nnc(-c3ccccc3OC)o2)cc1	5.8%[10 µM]	22.4µM*	?	1.4%	4.2%	21.9
COc1ccc(OC)c([C@H]2Nc3ccccc3NC3=C2C(=O)CC(C)(C)C3)c1Br	4.3%	/	/	/	/	/
COc1cc(-c2ccc(N=C=O)c(OC)c2)ccc1N=C=O	-8.1%	/	/	-4.9%[201 µM]	4.7%[201 µM]	/
CCOC(=O)CN1C(=O)C(=O)c2cccc(C)c21	9.0%[10 µM]	?	-0.6%	-0.4%	5.1%	-47.6*
CN(C)S(=O)(=O)c1ccc(C(=O)NCCSc2c(-c3ccc(Cl)cc3)[nH]c3ccccc23)cc1	/	/	/	-1.1%	-0.5%	/
Cc1nc2ccccc2n1/N=C/c1ccc([N+](=O)[O-])s1	2.4%[10 µM]	5.01µM*	-17.5%	0.3%	-4.4%	-5.5
CSc1ccc(CNC(=O)CCc2c(C)nn(-c3ccc(N4CCCC4)nn3)c2C)cc1	/	/	/	-2.6%	2.6%	/
Cc1nc2c(-c3ccccc3)c[nH]n2c(=O)c1Cc1ccccc1	-149.5%	7.08µM*	?	0.5%	-10.7%	-2.9
O=C(Nc1ccc(OCC(=O)N2CCOCC2)cc1)c1cncc(Br)c1	/	11.2µM*	-5.6%	-0.5%	1.6%	0.8
Cc1ccc(C(=O)c2coc3cc([N+](=O)[O-])c(O)c([N+](=O)[O-])c23)cc1	5.6%[1.9 µM]	1.7%	-1.9%	?	-10.8%	-34.8*
CN1CCc2c(cc(O)c(O)c2Cl)C(c2cccc(Cl)c2)C1 (centres undefined)	/	/	14.1µM*	-4.4%	1.6%	/
Cc1onc(-c2ccccc2Cl)c1C(=O)Nc1nnc(-c2ccc(Br)cc2)s1	-5.0%[10 µM]	?	?	-1.8%	-0.3%	3.9
COc1cc(CC(=O)Nc2ccccc2N2CCOCC2)cc(OC)c1OC	-33.2%	2.3%	-26.5%	0.3%	5.8%	6.6
CCc1ccccc1N(C)C(=O)C1CCCN(c2ncnc3c2nc2n3CCCCC2)C1 (centres undefined)	/	/	/	-0.6%	1.5%	/
SMILES	HTT cytoprotect	HTT aggregate	KDM4E inh	TR SRC2 fluor cs	TRb SRC2 PPI	Coupling enz
Cc1nc(Nc2ccccc2)[nH]c(=O)c1CCC(C)C	4.2%	?	3.5%	4.5%	-2.1%	1.3
NC(=O)C1CCN(C2=C(Cl)C(=O)c3ccccc3C2=O)CC1	5.0%	5.3%	7.2%	2.8%	14.8%	-50.7*
CCOc1cc(N2CCOCC2)c(OCC)cc1NC(=O)c1ccc(C)cc1	-58.6%	-8.3%	?	-1.1%	4.3%	-30.6*
Cc1noc(C)c1S(=O)(=O)Nc1ccc(C(=O)Nc2ccc(Br)cc2)cc1	/	/	/	-1.8%	-6.4%	/
CCN1C(=O)C2C(C1=O)N1C(c3ccccc3)C3C(=O)N(CC)C(=O)C3N1C2c1ccccc1 (centres undefined)	0.4%	5.4%	3.1%	-3.1%	-6.0%	-0.5
O=C(Nc1cccnc1)c1ccccc1O	-23.3%	-10.8%	?	-1.9%	12.7%	0.5
CCCCC[C@H](O)/C=C/[C@H]1C(=O)C=C[C@@H]1C/C=C\CCCC(=O)O	5.62µM*!	/	4.9%	-1.0%	1.6%	1.3
COc1ccc(O)c(/C=N/NC(=O)c2cc(=O)[nH]c3ccccc23)c1	3.9%[10 µM]	-3.2%[9.22 µM]	7.08µM*	-4.7%	-5.4%	1.0
Cc1[nH]n(-c2cccc3ccccc23)c(=O)c1/C=N/NC(=O)c1cccc([N+](=O)[O-])c1	7.1%[10 µM]	10µM*	?	-6.4%	2.0%	10.1
CCOc1ccc(C2C(=O)N(C3CCCCC3)CC(=O)N2CCc2ccccc2)cc1OC (centres undefined)	/	/	/	-2.1%	-1.0%	/
c1ccc(CCc2nn3c(Cn4cnc5ccccc54)nnc3s2)cc1	6.9%	-28.7%	-3.9%	-2.4%	-9.3%	2.2
COc1ccccc1CNc1nc(-c2ccco2)nn1S(=O)(=O)c1ccc2ccccc2c1	/	/	/	1122µM*[quencher]	-6.0%	/
N#Cc1c(N)oc(-c2ccc3c(c2)OCO3)c1-c1ccc2c(c1)OCO2	10.9%[10 µM]	4.6%	?	-1.8%	5.1%	-38.3*
CC(=O)Nc1cccc(NC(=O)Cc2cccs2)c1	/	/	/	/	/	0.3
O=C1N/C(=C\c2ccc(O)cc2)C(=O)c2ccccc21	-1.1%	-8.1%	-8.1%	-2.7%	?	-31.1*
Cc1cc(C(=O)CSc2nc3ccccc3c(=O)n2C)c(C)n1Cc1ccc2c(c1)OCO2	-85.6%	1µM*	-3.1%	1.3%	-12.4%	-6.2
Cc1cccc[n+]1C1C(c2ccc([N+](=O)[O-])cc2)C(C#N)=C(C(=C=[N-])C#N)NC1(O)C1CC1 (centres undefined)	-94.1%[10 µM]	?	12.6µM*	0.1%	1.5%	-1.5
O=C1[C@H]2[C@H]3[C@H](O)[C@H](O)C/C(=N/OC[C@@H](O)COCc4ccco4)[C@H]3CC[C@@H]2C(=O)N1Cc1ccccc1	-9.6%[10 µM]	/	/	2.9%[11.2 µM]	-2.9%[11.2 µM]	-2.0
